The nature of experiment [1]: Viability qHTS for spleen associated tyrosine kinase inhibitor (SYKi) naive MV4-11 cells (AID 1963823). Note: nearly all actives have a fitted effect of over 40% in size. The method in brief: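 SYKi-naive MV4-11 AML cells, 500 per well, were exposed to library compounds for 72 hr at 37 C, 5% CO2. Viability was then read by CellTiter-Glo luminescence after 10 min at room temperature.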
For orientation: In qHTS, concentration-response curves come from the screen itself.

Experiment [2] can be described thus: Viability qHTS for spleen associated tyrosine kinase inhibitor (SYKi) drug resistant MV4-11 cells (AID 1963824). Note: nearly all actives have a fitted effect of over 35% in size. Put shortly:
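CellTiter-Glo luminescence, read 10 min after reagent addition, reports viability after a 72 hr compound exposure. Cells are an MV4-11 line made resistant to SYK inhibition, seeded at 500 per well onto compound-containing plates.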

Experiment [3] is described as follows: Quantitative highthroughput screen to assess conditional lethalithy of NOMO1 cells grown in RPMI1640 with untreated serum (RPMI+s) (AID 1963876).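 For Viability: 100% = DMSO wells and 0% = empty wells without cells.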 Note: nearly all actives have a fitted effect of over 35% in size. Put shortly:
(§1)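 Each medium arm—HPLM with 10% dialyzed FBS, or RPMI1640 with 5 mM glucose and 10% untreated or dialyzed FBS—was screened against an 11-point, 3-fold compound titration for 48 h at 37 °C, with CellTiter-Glo luminescence as endpoint.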

Experiment [4] is described as follows: Quantitative highthroughput screen to assess conditional lethalithy of NOMO1 cells grown in RPMI1640 with dialyzed fetal bovine serum (RPMI+ds) (AID 1963877).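 For Viability: series mostly up to about 46 µM; 100% = DMSO control wells and 0% = empty wells.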 Note: nearly all actives have a fitted effect of over 30% in size. Put shortly:
as §1

Experiment [5] is described as follows: Quantitative highthroughput screen to assess conditional lethalithy of NOMO1 cells grown in Human Plasma-Like Medium with dialyzed fetal bovine serum (HPLM+ds) (AID 1963878).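 For Viability: 100% = DMSO wells and 0% = empty wells on each plate.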 Note: nearly all actives have a fitted effect of over 35% in size. Put shortly:
as §1

Experiment [6] is described as follows: Quantitative highthroughput screen to assess conditional lethalithy of P12 Ichikawa cells grown in RPMI1640 with dialyzed fetal bovine serum (RPMI+ds) (AID 1963880).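 For Viability: 100% = DMSO wells and 0% = empty wells on each plate.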 Note: nearly all actives have a fitted effect of over 35% in size. The following applies: Potency: P12-Ichikawa viability. The method in brief:
as §1

Experiment [7] can be described thus: Quantitative highthroughput screen to assess conditional lethalithy of P12 Ichikawa cells grown in RPMI1640 with untreated serum (RPMI+s) (AID 1963881).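 For Viability: series mostly up to about 46 µM; 100% = DMSO wells and 0% = empty wells without cells.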 Note: nearly all actives have a fitted effect of over 35% in size. The following applies: Potency: viability. Put shortly: as §1
A short description of experiment [8]: Quantitative highthroughput screen to assess conditional lethalithy of SEM cells grown in Human Plasma-Like Medium with dialyzed fetal bovine serum (HPLM+ds) (AID 1963882). For Viability: series mostly up to about 46 µM. Note: nearly all actives have a fitted effect of over 35% in size. Put shortly: as §1
Experiment [9] is described as follows: Quantitative highthroughput screen to assess conditional lethalithy of SEM cells grown in RPMI1640 with unreated serum (RPMI+s) (AID 1963883).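 For Viability: 100% = DMSO wells and 0% = empty wells without cells.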 Note: nearly all actives have a fitted effect of over 35% in size. The method in brief: as §1
Experiment [10] in a line: Quantitative highthroughput screen to assess conditional lethalithy of SEM cells grown in RPMI1640 with dialyzed fetal bovine serum (RPMI+ds) (AID 1963884).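 For Viability: series mostly up to about 46 µM; 100% = DMSO control wells and 0% = empty wells without cells.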 Note: nearly all actives have a fitted effect of over 35% in size. The method in brief:
as §1

The nature of experiment [11]: Cellular viability qHTS for adrenocortical cancer (ACC) cell line NCI-H295R (AID 1963990). Note: nearly all actives have a fitted effect of over 60% in size. The method in brief:
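CellTiter-Glo ATP luminescence, read 48 h after compound addition, measured viability of NCI-H295R adrenocortical cells grown serum-free with ITS. Final concentrations spanned up to 46 uM. Data normalized to DMSO and doxorubicin, fitted for IC50 and maximal response.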

Experiment [12] is described as follows: Cellular viability qHTS for adrenocortical cancer (ACC) cell line SW-13 (AID 1963989).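 For activity (max response): cells grown in serum-free medium with ITS supplement; % is set by controls: 0 for no effect and ±100 for the full control effect.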 Note: nearly all actives have a fitted effect of over 65% in size. The following applies: SW-13 ACC cells viability, CellTiter-Glo, 48 h; activity (max response): active compounds read low. Put shortly: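 Viability was read as CellTiter-Glo luminescence after 48 h compound treatment (up to 46 uM final) of SW-13 cells grown serum-free; titration curves were fit with a four-parameter logistic model to give IC50 and efficacy.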

SMILES strings stand for the structures. Several values for one entry are separate records, joined by “and”; a condition that tells them apart may be missing. Equal entries are not always repeated. Records with an inconclusive call do not appear. Unmarked numbers belong to inactive results. Activity calls are given as the source filed them. Calls come from the whole dose curve; as a rule, active = well fitted curve in the direction sought with a large enough effect; inconclusive = small, poorly fitted or top-dose-only effect, or another doubt; inactive = no such curve, though single readings can be large; an effect the other way counts as inactive or inconclusive.
Potency is the fitted concentration of half-maximal effect.

`Cc1noc(-c2ccc(CSCCC(=O)O)cc2)c1NC(=O)OC(C)c1ccccc1Cl` (stereo not given): the Potency entry in experiment [1], in [2], in experiment [3], in experiment [4], in [5] and in [6] was “inactive” throughout. The Potency entry in experiment [7], in [8], in experiment [9], in experiment [10] and in experiment [11] was “inactive” throughout.

For the compound `Cc1ccc(C(=O)Nc2cccc(C(F)(F)F)c2)cc1-c1ccc2nc(NCCN3CCOCC3)ncc2c1`, the Potency in experiment [1] was 184 nM (active) and 372 nM (active); in [2] it was 366 nM (active) and 742 nM (active); in experiment [3], 5.9 µM (active); in experiment [4], 4.69 µM (active); in experiment [5], 4.18 µM (active); in experiment [8], 4.69 µM (active). Moreover, the Potency in experiment [9] is 4.18 µM (active); in [12] it was 14.1 µM (active); in experiment [11], 22.4 µM (active).

Turning to `O=C(c1ccc(F)cc1)N1CCC[C@H](c2nc(-c3ccc(F)cc3)no2)C1`, the figures for the Potency in experiment [1] and in experiment [2] were 20.9 µM (active) and 11.8 µM (active), respectively. In addition, the Potency result in experiment [3], in experiment [4], in [5], in experiment [8], in [9] and in [10] was “inactive” each time. Further, in [11], the Potency entry was “inactive”. Further, in [12], the activity (max response) was -11.7%.

For the compound `N#Cc1ccnc(Nc2cc(C3CCN(C4COC4)CC3)cc(N3CCC(F)(F)C3)n2)c1`, the Potency is 1.16 µM (active) and 118 nM (active) in experiment [1]; 2.06 µM (active) and 235 nM (active) in experiment [2]; 13.2 µM (active) in experiment [3]; 13.2 µM (active) in experiment [4]; 14.8 µM (active) in experiment [5]; 13.2 µM (active) in experiment [8]. For the same compound, the figures for the Potency in experiment [9], in experiment [10] and in experiment [12] were 13.2 µM (active), 9.33 µM (active) and 15.8 µM (active), respectively.

With `COc1c2occc2cc2ccc(=O)oc12`, the Potency result in experiment [1], in experiment [2], in experiment [3], in experiment [4], in experiment [5] and in experiment [8] was “inactive” each time. Also, the Potency entry in [9], in experiment [10] and in [11] was “inactive” throughout. Besides, the Potency in experiment [6] is 7.43 µM (active). The activity (max response) in [12] is 8.25% and 3.48%.

As to `CCN1CCN(c2ccc(Nc3cc(N(C)C(=O)Nc4c(Cl)c(OC)cc(OC)c4Cl)ncn3)cc2)CC1`, the Potency is 2.63 µM (active) in experiment [1]; 1.86 µM (active) in experiment [2]; 5.26 µM (active) in [3]; 7.43 µM (active) in [4]; 3.32 µM (active) in experiment [5]; 4.18 µM (active) in experiment [8]. Besides, the Potency in [9] was 2.09 µM (active); in experiment [10] it was 2.64 µM (active). Moreover, the activity (max response) in experiment [12] is -7.03%. For the same compound, in [11], the Potency result is “inactive”.

For `Cc1cc(-c2ncc(CC(=O)Nc3ccc(-c4cnccn4)cn3)cc2C)ccn1`, the figures for the Potency in [1] and in experiment [2] were 5.25 µM (active) and 2.06 µM (active), respectively. Also, the Potency entry in experiment [3], in [4], in experiment [5], in experiment [6], in experiment [7] and in experiment [8] was “inactive” in each case. The Potency result in experiment [9] and in experiment [11] was “inactive” in each case.

On to `Fc1ccc(CNc2ncnc3ccc(F)cc23)cc1`, for which the Potency was 2.06 µM (active) in experiment [1], 1.84 µM (active) in [2] and 11.8 µM (active) in [6]. The Potency result in experiment [3], in experiment [4], in experiment [5], in experiment [9] and in experiment [10] was “inactive” throughout.

For `C[C@H]1COC2=C1C(=O)C(=O)c1c2ccc2c1CCCC2(C)C`, the Potency in experiment [1] is 5.9 µM (active); in [2], 5.25 µM (active); in [9] it was 2.35 µM (active); in experiment [10], 13.2 µM (active). The Potency result in experiment [3], in [4], in experiment [5], in [6] and in experiment [7] was “inactive” throughout. Further, in [12], the activity (max response) is -2.17%.

Turning to `OC[C@H](Cc1ccccc1)Nc1nc(Oc2ccc3c(c2)CCC3)nc2c1ncn2Cc1ccc(-c2ccccc2)cc1`, the Potency in experiment [1] was 13.2 µM (active); in experiment [2], 10.5 µM (active). For the same compound, the Potency result in [3], in experiment [4], in [5], in [7], in experiment [9] and in experiment [10] was “inactive” in each case. Also, the activity (max response) in [12] was -12.9%.

Take `CC(C)CC(=O)Nc1n[nH]c2c1CN(C(=O)C1CCN(C)CC1)C2(C)C`: the Potency is 206 nM (active) and 417 nM (active) in experiment [1]; 259 nM (active) and 468 nM (active) in [2]; 3.72 µM (active) in [3]; 5.9 µM (active) in experiment [4]; 6.62 µM (active) in experiment [5]; 4.69 µM (active) in experiment [6]. The Potency is 4.18 µM (active) in experiment [7]; 2.64 µM (active) in [8]; 1.05 µM (active) in [9]; 4.69 µM (active) in experiment [10]; 3.98 µM (active) in [12].

As for `O=C(O)c1cc(=O)[nH]c(=O)[nH]1`, the Potency result in [1], in [2], in experiment [3], in [4], in experiment [5] and in experiment [6] was “inactive” in each case. Moreover, the Potency entry in experiment [7], in experiment [8], in experiment [9], in [10] and in [11] was “inactive” in each case. In addition, the activity (max response) in experiment [12] is -4.98%.

Consider `O=C(O)CCCCCC(=O)NN=C1CCCC1`, for which the Potency entry in experiment [1], in experiment [2], in experiment [3], in experiment [4], in experiment [5] and in experiment [6] was “inactive” throughout. The Potency result in experiment [7], in [8], in experiment [9], in experiment [10] and in experiment [11] was “inactive” in each case. Further, in [12], the activity (max response) was 2.29%.

As for `CO[C@@H]1C(N(C)C(=O)c2ccccc2)C[C@H]2O[C@]1(C)n1c3ccccc3c3c4c(c5c6ccccc6n2c5c31)C(=O)NC4=O` (stereo not given in full), the Potency in experiment [1] is 0.148 µM (active); in experiment [2], 0.332 µM (active); in [3] it was 14.8 µM (active); in experiment [4] it was 14.8 µM (active); in experiment [5], 9.35 µM (active); in [9], 1.87 µM (active). Further, the Potency in experiment [10] was 3.72 µM (active). Also, the Potency entry in experiment [11] is “inactive”.

In the case of `CNC(=O)c1nn(C)c2c1C(C)(C)Cc1cnc(Nc3ccc(N4CCN(C)CC4)cc3)nc1-2`, the Potency in [1] was 51.7 nM (active) and 74.2 nM (active); in [2], 82 nM (active) and 209 nM (active); in [3], 16.6 µM (active); in [4], 14.8 µM (active); in experiment [5], 8.33 µM (active); in experiment [8] it was 0.264 µM (active). The Potency was 0.372 µM (active) in experiment [9], 0.418 µM (active) in experiment [10], 5.01 µM (active) in experiment [12] and 14.1 µM (active) in [11].

For the origin of these results see PubChem BioAssay (NCATS).
